Bioassay records: PubChem, several laboratories
Wnt act: activates Wnt/beta-catenin signaling in a reporter cell assay; activator, plate reader; activation, % at 9.35 µM; 300,000 tested, 1.2% active; AID 743398; in the data active means activation above about 30%, passing the limit was not always enough; inconclusive means no clear call, values can overlap the other calls
GAA850 FXN act: activators of GAA850 frataxin (FXN) promoter; HEK293 lucGAA850 FXN promoter luciferase reporter, 24 h; percent of 10 µM SAHA response; activation, % at 6 µM; 360,000 tested, 0.56% active;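 active means activation above the average of all compounds screened plus 3 SD, cutoff fixed separately per campaign, cut at about 7.5% in these data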
esBAF inh: blocks esBAF chromatin remodeling in mouse ES cells; reporter increase, % at 12.5 µM; Bmi1-luciferase knock-in reporter, 24 h; 100% = twice the neutral-well signal; 350,000 tested, 2% active; in the data active means activation above about 40%; inconclusive means no clear call, values can overlap the other calls;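 further: a rise in the Bmi1 reporter signal indicates esBAF inhibition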
MITF TRPM1 HTS: MITF TRPM1 promoter activation in melanoma cells. SK-MEL-5 TRPM1-promoter luciferase, 24 h; % of positive control, neutral wells = 0. activation, % at 12.5 µM. 300,000 tested, 0.75% active. AID 588334;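 active means mean activation of at least 80% with every replicate also reaching 80%; inconclusive means mean reaches 80% but some replicate falls short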
GAA30 counter: counter-screen for GAA850 frataxin promoter activators: GAA30 promoter activation; shares compounds with GAA850 FXN act; HEK293 lucGAA30 FXN promoter luciferase, 24 h; DMSO = 0%, 5 µM ipriflavone = 100%; activation, % at 6 µM; 1,900 tested, 66% active; AID 588350;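 active means mean activation above the mean of solvent-only control wells plus 3 SD, cut at about 22% in these data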;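 further: counterscreen of GAA850 promoter hits where activity marks nonselective or luminescence artifacts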
FXN GAA850 conf: confirmation of GAA850 frataxin (FXN) promoter activators; shares compounds with GAA850 FXN act; HEK293 lucGAA850 FXN promoter luciferase reporter, 24 h; 100% = activation by SAHA; activation, % at 6 µM; 1,900 tested, 86% active; AID 588351;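 active means mean activation above a set limit taken from the primary screen, cut at about 8% in these data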
Numbers stand for hits; n = inactive; u = inconclusive; x = no result given. Sampled rows, rich in hits. Any-hit rate of the full collection: about 2.8%.

SMILES	Wnt act	GAA850 FXN act	esBAF inh	MITF TRPM1 HTS	GAA30 counter	FXN GAA850 conf
Cc1ccc(Cn2c(Sc3ncccn3)nc3c2c(=O)[nH]c(=O)n3C)cc1	n	n	n	x	x	x
O=C1[C@H]2[C@@H](c3ccc(Cl)cc3)N3C(=O)N(c4cccc(Cl)c4)C(=O)[C@@]3(Cc3ccc(Cl)cc3)[C@H]2C(=O)N1C1CCCCC1	n	9.6	n	n	23	10
Cc1nnc(NC(=O)c2sc3ccccc3c2Cl)s1	n	n	x	n	x	x
COc1ccc(CSc2nnnn2-c2ccccc2)cc1	x	n	n	n	x	x
CO[C@H]1CN(C)C(=O)c2cc(NC(=O)c3cnccn3)ccc2OC[C@@H](C)N(C)C[C@H]1C	x	x	n	x	x	x
Cc1noc(C)c1NC(=O)Nc1cccc2c1O[C@H](CN(C)Cc1ccc(-c3ccccc3)cc1)[C@@H](C)CN([C@@H](C)CO)C2=O	x	x	n	x	x	x
O=C(NCCc1ccccc1)c1ccc2nc(-c3ccco3)c(-c3ccco3)nc2c1	x	n	n	x	x	x
O=C1[C@H]2[C@@H](c3ccc(F)cc3)N3C(=O)N(c4ccc(Br)cc4)C(=O)[C@@]3(Cc3ccccc3)[C@H]2C(=O)N1C1CCCCC1	n	9.1	n	n	n	n
c1ccc(-c2nc(-c3cccs3)[nH]c2-c2ccccc2)cc1	n	n	x	n	x	x
C[C@@H]1CCCCO[C@@H](CN(C)C(=O)Nc2cccc3ccccc23)[C@H](C)CN([C@@H](C)CO)C(=O)c2cc(NC(=O)NC3CCCCC3)ccc2O1	x	x	n	x	x	x
Cc1ccc(S(=O)(=O)N(C)C[C@@H]2Oc3c(NC(=O)c4ccncc4)cccc3C(=O)N([C@H](C)CO)C[C@H]2C)cc1	x	x	n	x	x	x
COc1ccc(OC)c(/C=C/C(=O)N2C(=O)c3cccc(N)c3C2=O)c1	n	9.2	x	n	n	8.9
COCC(=O)NCCc1nc2ccccc2[nH]1	n	16	n	x	22	7.9
C[C@H](CO)N1C[C@H](C)[C@H](CN(C)S(=O)(=O)c2cccs2)Oc2ccc(NC(=O)Nc3ccc4c(c3)OCO4)cc2CC1=O	n	10	n	n	n	11
CCOC(=O)c1cc(-c2ccc(OC)cc2)n(CCC(=O)NCCN2CCC(C)CC2)c1C	n	17	x	n	26	15
O=C(O)c1ccc(-c2ccccc2)[nH]1	n	n	n	n	x	x
Cc1ccc(S(=O)(=O)Nc2ccc3c(c2)CC(=O)N([C@@H](C)CO)C[C@@H](C)[C@H](CN(C)S(=O)(=O)c2cccs2)O3)cc1	x	x	n	x	x	x
FC(F)Oc1ccccc1/C=N/n1cnc2ccccc21	u	8.0	x	n	95	29
Clc1ccc(/C=N/Nc2ncnc3nc[nH]c23)cc1	n	9.8	n	187	110	50
COc1cc(O)cc2occ(-c3ccc(O)cc3)c(=O)c12	n	n	n	n	x	x
CCCCn1c(SCc2ccc(Cl)cc2)nc2c1c(=O)[nH]c(=O)n2C	n	8.9	n	x	n	10
O=C(c1ccccc1)N1CCc2ccccc21	x	n	x	n	x	x
O=C(COc1ccc(Br)cc1)NCc1cn2ccccc2n1	n	n	x	n	x	x
Brc1ccc(Nc2nc(-c3cccnc3)cs2)cc1	n	n	x	n	x	x
COc1ccc2sc(-c3ccc(SC)cc3)c(C#CC(C)(C)O)c2c1	n	7.8	n	n	37	26
CCCCOC(=O)/C=C/c1ccc(OC(=O)OC)c(OC(=O)OC)c1	n	10	x	n	63	32
CC(=O)c1ccc(NC(=S)N(C)C2CCN(C)CC2)cc1	n	14	x	n	22	n
C=CCNC(=S)NC(=O)c1oc2ccccc2c1C	n	n	n	n	x	x
Oc1csc(Cc2nc(-c3ccc4ccccc4c3)cs2)n1	x	10	69	x	63	43
C[C@@H]1CN([C@H](C)CO)C(=O)Cc2cc(NC(=O)CCC(F)(F)F)ccc2O[C@H]1CN(C)S(=O)(=O)c1cccs1	x	x	n	x	x	x
